Measurements from PubChem BioAssay (EPA / NIEHS).
Activity calls are given as the source filed them. How the source made its calls: active means hit-call score of the fitted dose curve at least 0.9, where 1 is the maximum; inconclusive means response in the unintended direction; inactive means score below 0.9.

These compounds were tested against Peroxisome proliferator-activated receptor gamma (Homo sapiens) (UniProt P37231) (assay: OT_PPARg_PPARgSRC1_1440: Odyssey Thera (OT) 24-hour Protein-Complementation Assay for Peroxisome Proliferator-activated Receptor Gamma/ SRC-1 Co-activator (AID 2283388);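 further: nuclear to cytoplasmic ratio of reconstituted Venus YFP fluorescence in fixed imaged cells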).
Method: OT_PPARg_PPARgSRC1_1440 is a cell-based assay that uses HEK293T, a human kidney cell line, with measurements taken at 24 hours after chemical dosing in a 384-well plate.OT_PPARg_PPARgSRC1_1440 is one of one assay component(s) measured or calculated from the OT_PPARg_PPARgSRC1_1440 assay. It is designed to make measurements of protein fragment complementation, a form of binding reporter, as detected with fluorescence intensity signals by Protein-fragment Complementation technology.Data from the assay component OT_PPARg_PPARgSRC1_1440 was analyzed into 1 assay endpoint. This assay endpoint, OT_PPARg_PPARgSRC1_1440, was analyzed in the positive analysis fitting direction relative to DMSO as the negative control and baseline of activity. Using a type of binding reporter, measures of receptor for gain-of-signal activity can be used to understand the binding at the pathway-level as they relate to the gene PPARG. Furthermore, this assay endpoint can be referred to as a primary readout, because the performed assay has only produced 1 assay endpoint. To generalize the intended target to other relatable targets, this assay endpoint is annotated to the nuclear receptor intended target family, where the subfamily is non-steroidal.
The OT PPARg/SRC-1 assay assessed receptor-chemical interactions using a rapidly maturing, intensely fluorescent mutant of YFP known as Venus, rationally dissected into two separate fragments. The fragments were obtained as follows: first, fragments coding for YFP1 and YFP2 (corresponding to amino acid residues 1-158 and 159-239 of the full length YFP, respectively) were generated by oligonucleotide synthesis (Blue Heron Biotechnology), and then PCR mutagenesis was used to generate the mutant fragments IFP1 and IFP2. Fusion constructs were transfected into HEK293T cells with a (Gly4Ser)2 linker between the PPARg/SRC-1 and YFP fragment genes to facilitate complementation when interacting proteins bring fragments into close proximity. The construct is transiently transfected in HEK293T cells 48 hours prior to treatment with test compounds. Cells are seeded into optical quality 384-well poly-D-lysine coated plates in MEM alpha medium (Invitrogen) supplemented with 10 percent FBS (Gemini Bio-Products) 1 percent penicillin and 1 percent streptomycin, and grown in 37C incubator equilibrated to 5 percent CO2. Cells are allowed to adhere for 24 hours prior to treatment with compounds of interest or controls for 24 hours. Cells are fixed in 4 percent formaldehyde and stained with Draq5 (BioStatus) to identify cells and subcellular compartment boundaries prior to signal detection. 8 Images per well were acquired on an Evotec Opera at 2 wavelengths (488 and 635nm), and the ratio of fluorescence in the nucleus relative to fluorescence in the cytoplasm (N/C Ratio) in the 488nm channel was calculated for a minimum of 350 cells per image.

Sequence of Peroxisome proliferator-activated receptor gamma (Homo sapiens) (P37231 whole entry, looked up, the tested form may be a part): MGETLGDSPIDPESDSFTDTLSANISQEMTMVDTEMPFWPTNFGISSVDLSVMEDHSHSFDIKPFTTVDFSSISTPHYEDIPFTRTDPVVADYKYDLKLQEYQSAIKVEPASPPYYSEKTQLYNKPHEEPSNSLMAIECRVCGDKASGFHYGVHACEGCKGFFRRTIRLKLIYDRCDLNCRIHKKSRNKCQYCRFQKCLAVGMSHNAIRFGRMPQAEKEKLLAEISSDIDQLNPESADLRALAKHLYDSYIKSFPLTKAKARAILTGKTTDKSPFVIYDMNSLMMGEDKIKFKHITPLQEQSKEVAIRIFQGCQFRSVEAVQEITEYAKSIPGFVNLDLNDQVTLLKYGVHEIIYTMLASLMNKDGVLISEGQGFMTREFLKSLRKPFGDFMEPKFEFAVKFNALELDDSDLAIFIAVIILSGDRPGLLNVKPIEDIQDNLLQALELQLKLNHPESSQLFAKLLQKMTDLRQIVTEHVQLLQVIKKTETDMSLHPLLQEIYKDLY

SMILES | outcome
COC(=O)N(OC)c1ccccc1COc1ccn(-c2ccc(Cl)cc2)n1 | inactive
CNC(=O)ON=CC(C)(C)SC | inactive
Cc1ccc(-c2c(Cl)nc(C#N)n2S(=O)(=O)N(C)C)cc1 | inactive
COc1nc(NC(C)C)nc(NC(C)C)n1 | inactive
Cc1c(F)c(F)c(COC(=O)C2C(/C=C(\Cl)C(F)(F)F)C2(C)C)c(F)c1F (stereo not given) | inactive
COP(=S)(OC)Oc1nc(Cl)c(Cl)cc1Cl | inactive
CC(C)Oc1cc(-n2nc(C(C)(C)C)oc2=O)c(Cl)cc1Cl | inactive
Fc1ccc(Oc2ccnc3cc(Cl)cc(Cl)c23)cc1 | inactive
C=CCC1=C(C)[C@@H](OC(=O)[C@@H]2[C@@H](C=C(C)C)C2(C)C)CC1=O | inactive
CC(C)C1(C)N=C(c2nc3ccccc3cc2C(=O)O)NC1=O (stereo not given) | inactive
CC1COC(Cn2cncn2)(c2ccc(Oc3ccc(Cl)cc3)cc2Cl)O1 (stereo not given) | inactive
COC(=O)C=C(C)OP(=O)(OC)OC | inactive
CON(C)C(=O)Nc1ccc(Cl)c(Cl)c1 | inactive
CCOc1cc(Oc2ccc(C(F)(F)F)cc2Cl)ccc1[N+](=O)[O-] | inactive
C=CCC1=C(C)C(OC(=O)C2C(C=C(C)C)C2(C)C)CC1=O (stereo not given) | inactive
CCOC(=O)C(Cl)Cc1cc(-n2nc(C)n(C(F)F)c2=O)c(F)cc1Cl (stereo not given) | inactive
CC(C)(C)c1ccc(CSc2cnn(C(C)(C)C)c(=O)c2Cl)cc1 | inactive
CCCCOC(=O)c1ccccc1C(=O)OCCCC | inactive
COc1ccc(C(c2ccc(OC)cc2)C(Cl)(Cl)Cl)cc1 | inactive
CCNc1nc(Cl)nc(NCC)n1 | inactive

SMILES | outcome
CCCN(CCC)c1c([N+](=O)[O-])cc(S(N)(=O)=O)cc1[N+](=O)[O-] | inactive
N#Cc1cc(Br)c(O)c(Br)c1 | inactive
CCNc1nc(Cl)nc(NC(C)C)n1 | inactive
COC(=O)C(C)Oc1ccc(Oc2ccc(Cl)cc2Cl)cc1 (stereo not given) | inactive
CO/C=C(/C(=O)OC)c1ccccc1Oc1cc(Oc2ccccc2C#N)ncn1 | inactive
N#CC(CCc1ccc(Cl)cc1)(Cn1cncn1)c1ccccc1 (stereo not given) | inactive
CN(C)C(=S)SSC(=S)N(C)C | inactive
O=C(O)COc1nc(Cl)c(Cl)cc1Cl | inactive
COC(=O)c1ccccc1C(=O)OC | inactive
CCOC(=O)CC(SP(=S)(OC)OC)C(=O)OCC (stereo not given) | inactive
CS/C(C)=N/OC(=O)N(C)SN(C)C(=O)O/N=C(\C)SC | inactive
CCON=C(CC)C1=C(O)CC(c2c(C)cc(C)cc2C)CC1=O (stereo not given) | inactive
CCc1nn(C)c(C(=O)NCc2ccc(C(C)(C)C)cc2)c1Cl | inactive
C#CCOS(=O)OC1CCCCC1Oc1ccc(C(C)(C)C)cc1 (stereo not given) | inactive
Oc1ccccc1-c1ccccc1 | inactive
CC1=C(C(=O)Nc2ccccc2)SCCO1 | inactive
N#Cc1nn(-c2c(Cl)cc(C(F)(F)F)cc2Cl)c(N)c1S(=O)C(F)(F)F (stereo not given) | inactive
O=C(Nc1ccccc1)Nc1ccnc(Cl)c1 | inactive
Cc1cc(Cl)ccc1OCC(=O)O | inactive
CC(Oc1ccc(Cl)cc1Cl)C(=O)O (stereo not given) | inactive
